Rpn11 inh – Rpn11 (PSMD14) deubiquitinase inhibitors, primary screen, biochemical, fluorescence polarization, uHTS; 26S proteasome non-ATPase regulatory subunit 14 (Homo sapiens), O00487; human 26S proteasome, Ub4-pepOG fluorescence polarization; 20S core pre-blocked with epoxomicin; inhibition, % at 20 µM; 0.59% of 360,000 active; AID 588493, 2011;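 active = inhibition at 20 µM, scaled to each plate's controls, above about 33%, limit read from the data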
IDE cell inh – human IDE inhibitors in live cells, primary screen, fluorescence polarization, HEK cells, FAbetaB substrate; inhibition, % at 5.59 µM; AID 434962, 2010; Insulin-degrading enzyme (Homo sapiens), P14735; 0.41% of 320,000 active; FAbetaB cleavage;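 active = percent inhibition above the average of all tested compounds plus 3 SD, set per screening campaign, cut at about 16% in these data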;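 note: IDE supplied by intact live HEK cells; FP after avidin binding of uncleaved biotin substrate so inhibition keeps polarization high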
TPT1 inh – Candida albicans TPT1 enzyme inhibitors, primary screen, biochemical, fluorescence polarization; tRNA 2'-phosphotransferase TPT1 (Candida albicans SC5314); recombinant caTPT1, FP RNA substrate dephosphorylation; inhibition, % at 5 µM; 0.81% of 300,000 active; AID 1962, 2009;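 active = inhibition above the mean of all tested compounds plus 3 SD, set per screening campaign, cut at about 24% in these data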
IDE act – human IDE activators in live cells, primary screen, fluorescence polarization, HEK cells, FAbeta-B substrate | FAbeta-B cleavage; 0% vehicle, 100% cell-free pure enzyme wells | Insulin-degrading enzyme (Homo sapiens), P14735 | 0.073% of 340,000 active | AID 493087, 2011 | activation, % at 5.96 µM;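 active = activation above the mean of all tested compounds plus 3 SD, set per screening campaign, cut at about 17% in these data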
Rin1-Abl PPI inh – inhibitors of Rin1-Abl protein binding, primary screen, biochemical, TR-FRET; Tyrosine-protein kinase ABL1 (Homo sapiens) + Ras and Rab interactor 1 (Homo sapiens), …; inhibition, % at 7.35 µM; 0.4% of 360,000 active; AID 588664, 2011; in the data active = inhibition above about 5%, passing the limit was not always enough
Calb FLC – C. albicans growth inhibition with fluconazole, primary screen, CaCi-2 strain, Alamar Blue fluorescence. AID 1979, 2009. C. albicans CaCi-2 (fluconazole-resistant clinical isolate) + fluconazole, 48 h. 0.57% of 300,000 active. growth inhibition, % (concentration not given with the values);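 active = growth inhibition above about 58% in most replicates, limit read from the data, passing the limit was not always enough; inconclusive = exactly half the replicates above a set limit; inactive = most replicates below a set limit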;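 note: all wells also contain fluconazole at 8 µg/ml as a sub-toxic cotreatment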
Rpn11 inh conf – Rpn11 (PSMD14) deubiquitinase inhibitors, confirmation, biochemical, fluorescence polarization, single concentration; shares compounds with Rpn11 inh; purified human 26S proteasome, Ub4-pepOG fluorescence polarization; proteasome pretreated with epoxomicin; inhibition, % at 20 µM; 29% of 1,900 active; AID 602318, 2012
MMP-2 inh – MMP-2 enzyme inhibition, confirmation, counter-screen for RPN11 inhibitor project, biochemical, fluorescence, single concentration | shares compounds with Rpn11 inh | recombinant MMP-2, FRET peptide cleavage fluorescence | inhibition, % at 20 µM | 4% of 1,900 active;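 note: human MMP-2 activated beforehand with APMA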
Thrombin FP – bovine thrombin protease inhibition, confirmation, counter-screen for Rpn11 inhibitor project, biochemical, fluorescence polarization, single concentration; bovine thrombin cleavage of Ub4-pepOG; shares compounds with Rpn11 inh; AID 602333, 2012; inhibition, % at 20 µM; 13% of 1,900 active;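 active = mean inhibition at least 40% at 20 µM, or signal 3 deviations below plate average, so some actives read negative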
Target sequence (P00735 whole entry, looked up): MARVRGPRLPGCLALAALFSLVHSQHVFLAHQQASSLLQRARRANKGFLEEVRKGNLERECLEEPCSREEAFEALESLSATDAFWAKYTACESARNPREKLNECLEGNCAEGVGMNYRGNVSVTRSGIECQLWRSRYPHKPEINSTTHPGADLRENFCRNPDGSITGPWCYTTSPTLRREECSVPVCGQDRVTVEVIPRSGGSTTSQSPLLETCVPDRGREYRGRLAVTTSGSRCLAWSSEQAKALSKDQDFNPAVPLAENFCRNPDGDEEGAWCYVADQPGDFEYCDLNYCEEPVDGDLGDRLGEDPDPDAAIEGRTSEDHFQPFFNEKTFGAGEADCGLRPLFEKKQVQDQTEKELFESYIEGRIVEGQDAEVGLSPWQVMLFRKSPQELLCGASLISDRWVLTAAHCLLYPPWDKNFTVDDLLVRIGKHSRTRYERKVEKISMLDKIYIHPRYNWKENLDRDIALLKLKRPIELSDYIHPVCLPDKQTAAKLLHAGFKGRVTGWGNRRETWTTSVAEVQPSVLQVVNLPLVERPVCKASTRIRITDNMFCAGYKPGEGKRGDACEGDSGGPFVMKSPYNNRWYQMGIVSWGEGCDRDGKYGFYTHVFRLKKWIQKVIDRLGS
Numbers stand for hits; 0 = inactive; ? = inconclusive; - = no result given; + = active, no number. A selection: hits, their analogues and other compounds. The true share with any hit is near 2.3%. Cut-off read from the data, not from the text of the source, unless noted: active = inhibition above about 40%; inactive = the rest.

SMILES | Rpn11 inh | IDE cell inh | TPT1 inh | IDE act | Rin1-Abl PPI inh | Calb FLC | Rpn11 inh conf | MMP-2 inh | Thrombin FP
CCN(CC)c1ccc(N2C(=O)CSC2=S)cc1 | 51 | 0 | 0 | 0 | 0 | 0 | 0 | 61 | 0
CCOC(=O)c1sc2nc3c(SCC(=O)O)cc(C(=O)c4ccccc4O)cn3c(=O)c2c1C | 100 | 0 | 0 | 0 | 0 | 0 | 45 | 0 | +
COc1ccccc1N1CCN(C(=O)c2ccc(-c3ccc(Cl)cc3)o2)CC1 | 0 | 0 | - | 0 | 0 | - | - | - | -
CCc1ccccc1N(C)S(=O)(=O)c1cc(-c2cc(C)no2)ccc1OC | 0 | 0 | 0 | 0 | 0 | 0 | - | - | -
COC(=O)C1=C(C)N(CCc2ccc(OC)c(OC)c2)C(=O)/C1=C\N(C)C | 60 | 0 | 0 | 0 | 0 | 0 | 0 | 0 | 0
CCOc1ccc2nc(SCC(=O)NCc3ccco3)sc2c1 | 43.7 | 0 | 0 | 0 | 0 | 0 | 0 | 0 | 0
CCc1ccccc1OCC(=O)Nc1ccc(N2CCCC2)cc1C | 88 | - | - | 0 | 0 | - | 43 | 0 | 0
O=C(COc1ccc([N+](=O)[O-])cc1)Nc1cccc2nsnc12 | 75 | 0 | 0 | 0 | 0 | 0 | 0 | 0 | 0
CCOC(=O)c1[nH]c(CSc2nnnn2-c2ccccc2C)c(C(=O)OCC)c1C | 62 | 0 | 0 | 0 | 0 | - | 0 | 0 | 0
O=C1CSC(=S)N1N=Cc1c[nH]c2ccc(Br)cc12 | 61 | - | - | - | 0 | - | 0 | 0 | 0
CCOc1ccc(C(=O)CCC(=O)N2CCN(c3ncccn3)CC2)cc1 | 43 | 0 | 0 | 0 | 0 | - | 43 | 0 | 0
CCCCC(=O)NNC(=S)NC(=O)c1ccc([N+](=O)[O-])cc1 | 0 | 0 | 0 | 0 | 0 | ? | - | - | -
Cc1ccc(-c2ccc(CN3C(C)C(=O)N(Cc4cn(Cc5ccco5)nn4)CCS3(=O)=O)cc2)cc1 (stereo not drawn) | 0 | - | - | - | 0 | - | - | - | -
Brc1cccc(-c2nc3c4ccccc4ccn3c2Cc2ccccc2)c1 | 0 | - | - | - | 0 | - | - | - | -
COc1ccc(Cc2c(-c3ccc(C)cc3)nc3c(C)cc(Br)cn23)c(C)c1 | 48.9 | - | - | - | 0 | - | 0 | 0 | 0
O=C(Nc1ccccc1-c1nnc(SCc2ccc(Cl)cc2)o1)c1ccccc1 | 66 | 0 | 0 | 0 | 0 | 0 | 0 | 0 | 0
C=CCn1c(NC(=O)c2ccc(C)cc2)nc2ccccc21 | 0 | 0 | 0 | 0 | 0 | 0 | - | - | -
CC1CCc2c(C(=O)Nc3cccc(-c4nn[nH]n4)c3)csc2C1 (stereo not drawn) | 0 | 0 | 0 | 0 | 0 | 0 | - | - | -
NC(=O)CC(NC(=O)c1ccc(Br)cc1)c1ccc(NC2CCCCC2)c([N+](=O)[O-])c1 (stereo not drawn) | 0 | 0 | 0 | 0 | 0 | 0 | - | - | -
CCOc1cc(/C=C(\C#N)C(=O)NCC2CCCO2)ccc1O (stereo not drawn) | 0 | 0 | 0 | 0 | 0 | 0 | - | - | -
CN(C)c1ccc(NC(=O)C2CCCN(S(=O)(=O)c3ccccc3)C2)cc1 (stereo not drawn) | 0 | 0 | 0 | 0 | 0 | 0 | - | - | -
CCCCC(=O)NC(c1ccc(OC)cc1)c1ccc2cccnc2c1O (stereo not drawn) | 0 | - | - | - | 0 | - | - | - | -
NC(=O)c1sc2nc(-c3ccccc3)ccc2c1N | 45 | 0 | 0 | 0 | 0 | 0 | 0 | 0 | 0
Cc1cccc(OCC(=O)NCC(C)(C)N2CCOCC2)c1 | 0 | 0 | - | 0 | 0 | - | - | - | -
Cc1ccc(C(=O)/C=C/c2c[nH]c3ccccc23)cc1 | 0 | 0 | 0 | 0 | 0 | 0 | - | - | -
SMILES | Rpn11 inh | IDE cell inh | TPT1 inh | IDE act | Rin1-Abl PPI inh | Calb FLC | Rpn11 inh conf | MMP-2 inh | Thrombin FP
O=C(CSc1ncccn1)NC(=O)NC1CCCC1 | 0 | - | - | - | 0 | - | - | - | -
N=C1/C(=C/c2cccn2Cc2ccc(F)cc2)C(=O)N=C2SC=CN12 | 0 | 0 | 0 | 0 | 0 | 0 | - | - | -
CCN1C(=O)[C@@H]2[C@@H](c3ccc(SC4CCCCC4)cc3)N3CCC[C@@]3(C(=O)OC)[C@@H]2C1=O | 0 | 0 | 0 | 0 | 0 | 0 | - | - | -
COc1ccc(CN(C)C(=O)c2cccc(NS(=O)(=O)c3ccccc3)c2)c(OC)c1 | 0 | 0 | 0 | 0 | 0 | 0 | - | - | -
COc1ccc(N2CC(C)(C)[C@H](CC(=O)Nc3ccccc3)C2=O)cc1 | 0 | - | - | - | 0 | - | - | - | -
O=[N+]([O-])c1ccc(-c2ccc(/C=N/Nc3nc(N4CCCCC4)nc(N4CCCCC4)n3)o2)cc1 | 58 | - | - | - | 0 | ? | 0 | 0 | 0
CCc1ccccc1NC(=O)CCS(=O)(=O)c1ccc(Br)cc1 | 0 | 0 | 0 | 0 | 0 | 0 | - | - | -
Cc1cc(O)c(C(C)C)cc1N=Cc1ccccc1O | 45 | 0 | 0 | 0 | 0 | 0 | 0 | 0 | 0
CSc1ncc(CNc2cc([N+](=O)[O-])ccc2C)c(N)n1 | 0 | 0 | 0 | 0 | 0 | 0 | - | - | -
CC(=O)Nc1ccc(/C(C)=N/NC(=O)c2ccc(COc3ccccc3Cl)o2)cc1 | 69.5 | 0 | 0 | 0 | 0 | 0 | 46.1 | 0 | 0
O=c1c2c(nc3cc(-c4ccccc4Cl)[nH]n13)CCS2 | 56 | 0 | 0 | 0 | 0 | 0 | 0 | 0 | 0
O=C(Cc1ccccc1Cl)Nc1cc(S(=O)(=O)N2CCOCC2)ccc1N1CCOCC1 | 0 | 0 | - | 0 | 0 | - | - | - | -
C#CCOCCOCCOCCNc1nc(N2CCN(C(=O)CCCCCCCCCCNC(=O)[C@H]([C@@H](C)CC)n3cc(CCCCN=C(N)N)nn3)CC2)nc(N2CCN(C(=O)CCCCCCCCCCNC(=O)[C@@H]([C@H](C)O)n3cc(C)nn3)CC2)n1 | 71 | 0 | 0 | 51 | 14 | - | 0 | 0 | 0
O=C(Cn1c(C(F)(F)F)nc2ccccc21)N1CCCC1 | 75 | 0 | 0 | 0 | 0 | 0 | 0 | 0 | 0
CCOC(=O)c1sc2nc(-c3ccccc3)ccc2c1N | 0 | 0 | 0 | 0 | 0 | 0 | - | - | -
N#CCC(=O)NNC(=S)NC(=O)C(c1ccccc1)c1ccccc1 | 0 | 0 | 0 | 0 | 0 | 0 | - | - | -
Cn1c(CO)cnc1SCc1ccc(Cl)cc1 | 106.9 | 0 | 0 | 0 | 0 | 0 | 0 | 0 | 0
O=C(Cn1nnc(-c2ccccc2)n1)N=Nc1c(O)[nH]c2ccccc12 | 64 | 0 | 0 | 0 | 0 | 0 | 0 | 0 | 0
COCCCn1c(SCc2nc3ccccc3c(=O)[nH]2)nc2ccccc2c1=O | 105 | 0 | 0 | 0 | 0 | 0 | 0 | 0 | 0

From PubChem
